# Rows were chosen to be rich in hits. Some 1.3% of all compounds tested hit in one or more screens of this group.
# Vif-A3G inh: qHTS for Inhibitors of Vif-A3G Interactions: qHTS. DNA dC->dU-editing enzyme APOBEC-3G (Homo sapiens), Q9HC16. HeLa A3G-eYFP + Vif (tagged APOBEC3G with the HIV-1 protein that degrades it), YFP fluorescence, overnight. Potency, µM (highest dose often 46.1 µM), inactives show at the highest dose activity, negative = active, usual class: inhibitors. 0.076% of 410,000 active. AID 602310, 2012; note: potency is the fitted concentration of half-maximal effect; % is set by controls: 0 for no effect and ±100 for the full control effect; nearly all actives have a fitted effect of over 60% in size
#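 HeLa cells stably expressing Vif and C-terminally eYFP-tagged A3G, seeded overnight at 37 deg C, then exposed to compound by pintool overnight at 37 deg C. Rise in yellow fluorescence (Ex 488/Em 500-530, Acumen) marks blocked Vif-driven A3G degradation.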
# ALOX12 inh: Primary qHTS assay for inhibitors of human arachidonate 12S-lipoxygenase (ALOX12): Round 2 | purified 12hLO, xylenol orange hydroperoxide absorbance | Potency, µM (titrated, usually from 108 µM), without a hit: at the top dose activity change, negative = inhibition, most hits filed as inhibitors | Polyunsaturated fatty acid lipoxygenase ALOX12 (Homo sapiens), P18054 | AID 1671190, 2021 | 1.1% of 580,000 active; note: potency is the fitted concentration of half-maximal effect; % is set by controls: 0 for no effect and ±100 for the full control effect
#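 Purified human 12hLO (150 nM final) in 25 mM Hepes, 0.01% Triton X-100, pH 7.0 was preincubated 15 min at room temperature with compound. Then 40 uM arachidonic acid was added, 30 min. Hydroperoxide was read by Fe-XO absorbance ratio 573/405 nm.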
# TRPML1 ag: qHTS for Agonists of the Human Mucolipin Transient Receptor Potential 1 (TRPML1); Mucolipin-1 (Homo sapiens), Q9GZU1; TRPML1-expressing cells, Ca2+ dye fluorescence, FDSS; activation, % (test concentration not listed); 0.12% of 410,000 active; AID 624414, 2012; in the data active = activation above about 50%; inconclusive = mostly about 30% to 49%; note: 0% is about no effect
# Target sequence (Q9GZU1 whole entry, looked up): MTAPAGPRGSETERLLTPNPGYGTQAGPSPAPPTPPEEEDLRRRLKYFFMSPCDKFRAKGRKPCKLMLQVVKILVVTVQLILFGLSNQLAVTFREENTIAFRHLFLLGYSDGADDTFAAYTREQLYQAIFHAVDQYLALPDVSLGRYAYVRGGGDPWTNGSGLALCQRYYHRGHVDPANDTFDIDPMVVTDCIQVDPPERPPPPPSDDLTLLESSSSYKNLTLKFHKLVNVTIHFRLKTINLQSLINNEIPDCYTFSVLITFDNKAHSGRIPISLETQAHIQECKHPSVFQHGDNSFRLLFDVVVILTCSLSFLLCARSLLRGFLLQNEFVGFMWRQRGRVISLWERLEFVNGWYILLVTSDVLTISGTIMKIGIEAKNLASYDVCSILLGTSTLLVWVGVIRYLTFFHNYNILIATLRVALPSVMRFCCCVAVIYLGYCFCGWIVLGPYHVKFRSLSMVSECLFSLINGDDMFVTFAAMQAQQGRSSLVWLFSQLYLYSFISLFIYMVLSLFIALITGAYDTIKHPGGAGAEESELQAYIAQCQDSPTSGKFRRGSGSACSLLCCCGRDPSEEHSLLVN
#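 Agonist activity was taken from a 110 s kinetic Ca2+ dye read on the FDSS after pinning compounds onto TRPML1-DL cells. The cells were seeded at 1,500/well with Tet inducer, incubated about 16 h, then dye-loaded at room temperature.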
# Vif-A3F inh: qHTS for Inhibitors of Vif-A3F Interactions: qHTS; HeLa A3F-eYFP + Vif (tagged APOBEC3F with the HIV-1 protein that degrades it), YFP fluorescence increase; Potency, µM (doses to about 46.1 µM), for the others: at the top dose activity, negative = active; 0.2% of 390,000 active; AID 602313, 2012; note: potency is the fitted concentration of half-maximal effect; % of control where 0% means no effect; nearly all actives have a fitted effect of over 65% in size
#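 HeLa cells stably expressing A3F-eYFP plus Vif, plated and incubated overnight at 37 deg C, then exposed to compounds overnight at 37 deg C. Blocked degradation read as raised yellow fluorescence (Ex 488/Em 500-530).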
# TRPML1 inh: qHTS for Inhibitors of the Human Mucolipin Transient Receptor Potential 1 (TRPML1) | Mucolipin-1 (Homo sapiens), Q9GZU1 | TRPML1-inducible cells, Ca2+ dye fluorescence, FDSS; active compounds read low; inhibition of EC80 agonist-evoked calcium signal | activity change, negative = inhibition, % (concentration not given with the values) | 0.02% of 390,000 active; in the data active = activity change below about -50%; inconclusive = between about -30% and that limit;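 note: stimulus is agonist 54-4 at its EC80 concentration; % is set by controls: 0 for no effect and ±100 for the full control effect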
#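 TRPML1-DL cells, Tet-induced overnight (~16 h, 37 °C) at 1,500 cells/well, were loaded with Ca8 no-wash dye plus quencher for 45-90 min at room temperature. Compounds were pinned during FDSS kinetic reading; agonist 54-4 at EC80 (4 uM final) then added.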
# Glioma ERSR ind: qHTS for Inducers of the Endoplasmic Reticulum Stress Response (ERSR) in Human Glioma: qHTS; U87-MG GRP78 promoter luciferase reporter, 16 h; Potency, µM, inactives show top-dose activation, hits mostly activators; 0.02% of 420,000 active; AID 602332, 2012; note: potency is the fitted concentration of half-maximal effect; series mostly up to about 76 µM; % of control where 0% means no effect; nearly all actives have a fitted effect of over 35% in size
#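 Stably transfected U87-MG human glioma cells carrying a GRP78-based luminescent sensor were seeded at 1000 cells/well, pin-dosed with compounds and incubated 16 h. Luciferase reagent was then added, and end-point luminescence was read after 10 min at room temperature.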
# Numbers without * were called inactive; ? = inconclusive; / = no result shown; ! = not confirmed by another sample; [ ] = remark or other dose. Unless noted, calls come from the whole dose curve; as a rule, active = well fitted curve in the direction sought with a large enough effect; inconclusive = small, poorly fitted or top-dose-only effect, or another doubt; inactive = no such curve, though single readings can be large; an effect the other way counts as inactive or inconclusive.
SMILES,Vif-A3G inh,ALOX12 inh,TRPML1 ag,Vif-A3F inh,TRPML1 inh,Glioma ERSR ind
Cc1cccc(NC(=O)Cc2c[nH]c3ccccc23)c1C,/,6%,/,/,/,/
CC(=O)N/N=C(\C)c1ccccc1,/,14%,/,/,/,/
CCCCn1c(N)c(N(CCOC)C(=O)c2cc(-c3ccc(OC)c(OC)c3)nc3ccccc23)c(=O)[nH]c1=O,1%,16µM*,0,1%,5,-5%
COc1ccc(N2CCN(C(c3ccccc3)c3nnnn3C(C)C)CC2)cc1 (stereo not drawn),0%,/,61*,/,/,-1%
COc1ccc(CN[C@H](C)c2onc(C)c2C(=O)O)cc1,/,28µM*,/,/,/,/
CCC(c1cccs1)N1C(=O)[C@H]2CN(S(=O)(=O)c3cccc(Cl)c3)C[C@H]2C1=O (stereo partly drawn),/,32µM*,/,/,/,/
CNC(=O)Cc1ccc(NC(=O)C2CCCC2)cc1,/,19%,/,/,/,/
CCn1c(CSc2n[nH]c(-c3ccc(OC)cc3)n2)nc2cc(S(=O)(=O)N(C)C)ccc21,/,11%,/,/,/,/
CCCCCCCCN1C(=O)[C@H](CC(=O)NCc2ccc(C)o2)C[C@@]2(C(=O)OC)CC(C)(C)CC=C12,/,40µM*,/,/,/,/
O=C(Nc1ccccc1SC(=O)c1ccccc1)c1ccccc1,-2%,5.6µM*,1,?,-4,6%
Cc1cc(=O)[nH]c(SCC(=O)c2ccc(O)c(O)c2)n1,-15%,4.5µM*,-1,1%,8,-3%
CCOC(=O)CSc1nc2c(sc(=S)n2-c2ccc(CC)cc2)c(=O)[nH]1,-20%,?,2,2%,13,40µM*
N#C/C(=C/c1cccc(C#N)c1)C(=O)c1c[nH]c2cc(F)ccc12,/,11µM*,/,/,/,/
Cc1cc(C)c2c(CN3CCCCC3C)cc(=O)oc2c1 (stereo not drawn),-1%,?,0,-8%,9,4%
CC(=O)Nc1ccc(Nc2nc(-c3cc4ccccc4oc3=O)cs2)cc1,-8%,?,0,?,9,1%
CN(C)c1ccc(/C=C(/C#N)C(=O)NCc2ccccc2)o1,?,-15%,20,10µM*,3,2%
Cc1ccn(-c2cc(O)c(-n3ccc(C)n3)cc2O)n1,-2%,2.8µM*,0,-19%,-1,-6%
COc1ccccc1NC(=O)Cn1cnc2sc(C(=O)Nc3cc(OC)c(OC)c(OC)c3)c(C)c2c1=O,-1%,2%,1,-11%,20,-1%
C[C@@H]1O[C@@H](O[C@@H]2C(=O)c3c(O)cc(O)cc3O[C@H]2c2ccc(O)c(O)c2)[C@H](O)[C@H](O)[C@H]1O,11µM*,-9%,0,0%,19,-3%
COc1cccc(-c2ocnc2C(=O)Nc2ccc(OC)cc2OC)c1,/,46%,/,/,/,/
CC(C)CCC(CCNCc1ccco1)c1ccco1 (stereo not drawn),/,0.45µM*,/,/,/,/
CNC(=S)NNC(=O)c1ccc(C)c(Cl)c1,/,11%,/,/,/,/
CC(CO)Nc1ncnc2c1CN(C1CCCNC1)C(=O)CN2C (stereo not drawn),/,-25%[6.33 µM],/,/,/,/
Cc1ccc(Nc2nc(-c3ccc(O)c(O)c3)cs2)nc1,-1%,22µM*,3,12%,40,?
Cc1ccc(NC(=O)c2ccc(=O)[nH]n2)cc1S(=O)(=O)Nc1ccccc1Cl,4%,254%,-1,-11%,-3,-3%
SMILES,Vif-A3G inh,ALOX12 inh,TRPML1 ag,Vif-A3F inh,TRPML1 inh,Glioma ERSR ind
CC(C)(C)NC(=O)CC1(C(=O)NCC2(c3ccccc3)CC2)CCCC1,/,9%,/,/,/,/
COc1ccc(-c2noc([C@@H]3CCCN3C(=O)c3ccc(C#N)cc3)n2)cc1OC,/,25µM*,/,/,/,/
NCCCC[C@@H]1NC(=O)[C@H](CCC(=O)O)NC(=O)c2cc([N+](=O)[O-])cc(I)c2SC[C@@H](C(=O)NCC(N)=O)NC1=O,0%,40µM*,0,0%,-23,-6%
S=C(NCCc1ccccc1)Nc1ccc(Cl)cc1Cl,5%,?,0,6%,-6,-4%
COc1cccc(-c2c(NC(=O)c3cccs3)oc3ccccc3c2=O)c1,/,1%,/,/,/,/
CN1CCN([C@@H]2[C@H](O)[C@H](CO)O[C@@H]2CN(Cc2ccc(Cl)cc2)Cc2cccc(Cl)c2)CC1,/,14µM*,/,/,/,/
NC(=O)C[n+]1cccc2ccccc21,0%,?,4,-18%,4,-3%
Cc1cc2oc(=O)cc(CN3CCCCC3)c2cc1C(C)C,0%,?,2,3%,26,-5%
O=C(C1CCCC1)N1CCC2(CC1)NC(=O)N(c1ccccc1)N2,/,2.8µM*,/,/,/,/
O=C1c2cc(N3CCOCC3)nc(-c3ccc(F)cc3)c2CN1CC1CC1,/,32µM*,/,/,/,/
Brc1ccc2c(c1)C(c1ccc(N3CCOCC3)cc1)=NNC(c1cccs1)=N2,-13%,-19%,0,-9%,-5,32µM*
Cc1csc(NC(=O)CNC(=O)c2ccoc2)n1,/,5%,/,/,/,/
Cc1ccc(S(=O)(=O)c2cc3ccccc3oc2=Nc2ccc3c(c2)OCCO3)cc1,1%,13%,0,-2%,-11,-6%
Oc1c(Cl)cccc1C=Nc1cc(C(F)(F)F)ccc1Oc1ccccc1Cc1ccccc1,/,-24%,/,/,/,/
COc1ccccc1-n1c(SCC(=O)Nc2ccc(C)cc2)nc(O)cc1=O,1%,0.32µM*!,0,-1%,-9,-2%
Cc1ccc(Nc2n[nH]c(=S)s2)cc1F,4%,40µM*,0,16%,-9,-1%
COc1cccc([C@H]2Nc3ccc(S(=O)(=O)Nc4cc(C)ccc4C)cc3[C@H]3C=CC[C@H]32)c1,1%,-27%,1,1%,16,-2%
Cc1cc(C)nc(NNS(=O)(=O)c2ccc(Cl)cc2)n1,4%,?,1,-6%,-16,-3%
COc1ccc(N=c2ssnc2Cl)cc1,8%,/,0,3%,-15,1%

# Screening results as filed in PubChem.
